This is a sample that favours compounds with a hit; in the whole collection about 2.1% have one here.
TSG101-PTAP inh = blocks PTAP/TSG101 interaction to inhibit HIV-1 budding; Potency, µM (top dose mostly 115 µM), without a hit: at the highest dose activity change, negative = inhibition, actives largely listed as inhibitors; 340,000 tested, under 10 active; AID 493005; Fluorescence polarization, FITC-PTAP peptide / Tsg101 binding; active = well fitted inhibition curve with a large enough effect in the main read-out, with a control signal flat, not every such curve was filed as active; inconclusive = small, poorly fitted or top-dose-only effect, or effect the other way, or a change in a side signal; inactive = no such curve, though single readings can be large or run the other way; also: % of control where 0% means no effect
Target sequence (Q99816 whole entry, looked up): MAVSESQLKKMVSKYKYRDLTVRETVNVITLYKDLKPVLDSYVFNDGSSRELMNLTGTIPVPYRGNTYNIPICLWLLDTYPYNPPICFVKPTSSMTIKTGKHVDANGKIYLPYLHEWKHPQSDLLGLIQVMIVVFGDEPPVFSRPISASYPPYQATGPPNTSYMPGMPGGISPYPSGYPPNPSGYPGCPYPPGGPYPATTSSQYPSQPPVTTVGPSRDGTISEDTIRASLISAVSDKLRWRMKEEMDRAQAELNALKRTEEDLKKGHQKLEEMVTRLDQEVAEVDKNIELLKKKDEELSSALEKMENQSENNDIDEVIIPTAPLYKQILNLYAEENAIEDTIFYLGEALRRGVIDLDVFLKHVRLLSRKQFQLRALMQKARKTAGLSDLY
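Fluorescence anisotropy tracks displacement of a FITC-tagged PTAP peptide (50 nM) from the Tsg101 binding domain (10 uM), following a 20 min room-temperature incubation at pH 7.5.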
aSyn yeast inh = inhibitors of alpha-synuclein toxicity in yeast. Yeast expressing alpha-synuclein, growth rescue, BacTiter-Glo, 24 h. Potency, µM (top dose mostly 46.1 µM), without a hit: at the top dose growth rescue (activation), usual class: activators. 370,000 compounds, 0.14% hits. AID 652106; also: % of control where 0% means no effect; nearly all actives have a fitted effect of over 65% in size
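Galactose-induced alpha-syn yeast (OD600=0.02, raffinose-pregrown) + pinned cpd, 24 hr, 30 deg C; growth by BacTiter-Glo luminescence. Growth restoration scores as activation.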
FUS suppressor = FUS proteinopathy suppression in yeast; 390,000 compounds, 0.24% hits; S. cerevisiae FUS-expressing, growth rescue, OD600, 24 h; Potency, µM (highest dose often 76.6 µM), usual class: activators; AID 1347120;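 also: plate controls were DMSO vehicle for no effect and reference control for full effect; nearly all actives have a fitted effect of over 55% in size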
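Read-out: OD at 600 nm after 24hr at 30C, reporting rescue of FUS-induced yeast toxicity. Cells at OD 0.005 in galactose (2%) minimal medium; compounds tested in a dilution series; CP55940 titration from 92uM final as control.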
TDP-43 yeast inh = rescues yeast growth from TDP-43 toxicity. TDP-43 expressing yeast growth rescue, BacTiter-Glo, 24 h. Potency, µM (series often up to 46.1 µM), inactives show at the top dose growth rescue (activation), most hits filed as activators. 410,000 compounds, 1.8% hits. AID 652104; also: % of control where 0% means no effect; nearly all actives have a fitted effect of over 50% in size
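Cell-based yeast growth screen: TDP-43 expression induced in galactose, inoculum OD600=0.02 after raffinose pregrowth to mid-log. Read-out BacTiter-Glo luminescence at 24 hr, 30 deg C; inhibition of toxicity seen as signal increase.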
Abeta yeast res = compounds reversing amyloid beta toxicity in yeast | yeast expressing A-beta42, growth rescue, OD600, 48 h; response scale: 0% DMSO, 100% iron-clioquinol control | Potency, µM (highest dose often 46.1 µM), most hits filed as activators | 410,000 compounds, 0.063% hits | AID 1347071; also: nearly all actives have a fitted effect of over 55% in size
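Yeast growth medium received pinned compounds, then yeast cells expressing toxic A-beta were added; plates incubated at 30 C for 48 hr. Growth read as absorbance at 600 nm, normalized to DMSO and equimolar FeCl3 plus clioquinol controls.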
Starred values were filed as active, the others as inactive; i = inactive; u = inconclusive; x = not tested or not shown. Unless noted, calls follow the shape of the dose curve; as a rule, active = well fitted curve in the direction sought with a large enough effect; inconclusive = small, poorly fitted or top-dose-only effect, or another doubt; inactive = no such curve, though single readings can be large; an effect the other way counts as inactive or inconclusive. Potency is read from the fitted curve at half-maximal effect.

SMILES | TSG101-PTAP inh | aSyn yeast inh | FUS suppressor | TDP-43 yeast inh | Abeta yeast res
CC(=NN1CCN(c2ccccn2)CC1)c1ccccc1O | x | x | i | x | x
CCOC(=O)N1CCC(N(CCN(C)C)C(=S)Nc2ccc(Oc3ccccc3)cc2)CC1 | -3% | 20µM* | i | 20% | i
COc1ccccc1C(=O)Nc1nnc(-c2ccc3c(c2)CCCC3)o1 | -7% | u | u | 18µM* | i
COc1ccc(-c2nc(NC(=O)c3[nH]c(C)c(C(C)=O)c3C)sc2C)cc1 | -4% | 9% | i | 35µM* | i
N/C(Cc1ccc(Cl)cc1)=N\OC(=O)c1ccc2ccccc2c1 | 0% | -58% | i | 6.3µM* | i
O=C(Nc1ccc(F)cc1)c1ccc(CSc2ccccc2)o1 | -5% | -12% | i | 16µM* | i
C=CCOc1ccc2c(OC)c3ccoc3nc2c1OC | -4% | -3% | i | 11µM* | i
CSc1ccc(CCNC(=O)Cn2ncn3c(cc4ccccc43)c2=O)cc1 | x | x | i | 17% | i
COc1cccc(OC)c1C(=O)OCC(=O)NCc1ccco1 | -1% | 1% | i | 23% | i
Cc1nn(C)c(C(=O)N/N=C/c2cccc(Oc3ccccc3)c2)c1Br | 1% | 8% | i | 4.5µM* | i
COC(=O)[C@@]12C[C@@H](CC(=O)NCCC(C)C)C(=O)N(Cc3cccc4ccccc34)C1=CCC(C)(C)C2 | x | 2% | 14µM* | -1% | i
O=C(Nc1cc(C(F)(F)F)ccc1-n1cncn1)c1ccc([N+](=O)[O-])o1 | -1% | -8% | i | 14µM* | i
Cc1ccc(O)c(C(=O)/C=C/c2ccc3c(c2)OCCCO3)c1 | 0% | -18% | i | 14µM* | i
COc1cc(OC)c(NC(=O)CCc2nc(-c3cccs3)no2)cc1Cl | -8% | 8% | i | 20µM* | i
COc1ccc(-c2cc(NC=O)c3ncc(-c4ccc(OC)c(OC)c4)n3c2)c(OC)c1 | x | -18% | u | 27% | i
CCCS/C(N)=N/N=C/c1cc(C)ccc1O | -2% | 5% | i | 12% | i
Cc1ccc(-c2cc(C(=O)N/N=C/c3cccnc3)c3ccccc3n2)cc1C | -1% | -11% | u | 22µM* | i
COc1ccc(-c2nnc(SCC(=O)Nc3cc(F)ccc3C)o2)cc1 | 3% | 5% | i | 11µM* | u
CCOC(=O)NC(=S)Nc1cccc(NC(=S)NC(=O)OCC)c1 | 0% | 5% | i | -11% | i
CC1CCCC(NC(=O)CSc2ncnc3ccccc23)C1C (configuration not stated) | -12% | 2% | i | 14µM* | i
COC(=O)[C@]12C[C@H](CC(=O)NCC34CC5CC(CC(C5)C3)C4)C(=O)N(Cc3cccc4ccccc34)C1=C[C@H](C(C)C)O[C@@H]2C1CC1 | x | x | i | x | x
O=C(OCC(=O)C12CC3CC(CC(C3)C1)C2)c1ccc(CO)cc1 | 0% | 3% | i | u | i
COc1ccccc1C(=O)NNC(=O)C(=O)Nc1cccc(Cl)c1C | 0% | -52% | i | 11µM* | i
Cc1cc(C)c2c(N)c(C(=O)c3ccccc3)oc2n1 | x | 1% | i | -23% | i
Cc1ccc(Cl)cc1N1CCN(C(=O)c2ccc(CS(=O)(=O)c3ccc(Br)cc3)o2)CC1 | x | x | 22µM* | -13% | i
SMILES | TSG101-PTAP inh | aSyn yeast inh | FUS suppressor | TDP-43 yeast inh | Abeta yeast res
CCc1cc(=O)oc2c(C)c3c(cc12)CN(CCc1ccccc1OC)CO3 | x | x | i | 3% | i
CC(=O)CSc1nnc2cc(C)c3cc(C)cc(C)c3n12 | x | x | i | 0% | i
CCCCCCCCN1C(=O)[C@H](CC(=O)N2CCN(C(=O)C3CC3)CC2)C[C@@]2(C(=O)OC)CC(C)(C)CC=C12 | x | -31% | 16µM* | -88% | i
Clc1cccc(CNc2ccn3nc(-c4ccc(OCc5ccccc5)cc4)cc3n2)c1 | x | -5% | i | -3% | i
COc1ccc(C2=CC(=O)C[C@H](c3ccc(Cl)cc3)C2)cc1 | 0% | 2% | i | u | i
COc1cccc(-c2cnc3c(NC=O)cc(-c4ccc(OC)cc4OC)cn23)c1 | x | -7% | u | 22µM* | i
CCOC(=O)c1cc(-c2ccc(C)cc2)n(CCC(=O)NC(C)CC)c1C (configuration not stated) | -7% | 1% | i | 14µM* | i
CCN1C(=O)c2ccccc2Sc2ccc(NC(=O)c3ccc(C)c(F)c3)cc21 | x | x | i | 23% | i
O=C1C=C(c2ccc(CO)cc2)C[C@@H](c2ccc3c(c2)OCO3)C1 | x | -1% | i | 13µM* | i
CCc1ccc(NC(=O)CN2C(=O)CC(c3ccccc3)Sc3ccccc32)cc1 (configuration not stated) | x | -3% | i | -3% | i
CCCCNC(=O)C1(C)CCN1C(=O)c1csnn1 (configuration not stated) | x | 0% | i | 23% | i
O=C(Cc1cccc2ccccc12)NNC(=O)c1cccs1 | -3% | 7% | i | 0% | i
CC(=O)/C(=C\N(C)C)Sc1ccc(Cl)cc1 | 20% | u | i | 22µM* | u
COc1cccc2c1C(=O)/C(=C\c1ccc(N(C)C)cc1)C2 | x | 1% | x | x | x
C=C1CC2(OC1=O)c1ccccc1CCc1ccccc12 | -5% | 7% | x | 1.8µM* | i
COc1cc(-c2nc(-c3ccccc3)c(-c3ccc(F)cc3)[nH]2)cc2c1OCO2 | -1% | 2% | x | 0% | i
CCC(=O)c1ccc(OCc2ccc(C(=O)OC)cc2)c(OC)c1 | 6% | -12% | i | 20% | i
Nc1nc(-c2cccs2)c(CC(=O)O)s1 | 0% | 0% | i | 5% | i
CCOc1ccccc1NC(=O)COC(=O)COc1c(Cl)cc(Cl)c2ccc(C)nc12 | -9% | 16% | i | 4% | i
COc1ccc(-c2noc(CN(C(=O)Cc3ccc(C)cc3)C(C)C)n2)cc1 | x | x | i | u | i
O=C(/C=C/c1ccco1)Oc1cc(Br)cc(/C=N/NC(=O)c2ccccc2O)c1 | -7% | 22µM* | i | 7% | i
CCCCN(CCCC)C(=O)c1cc2c(=O)n3cccc(C)c3nc2s1 | x | x | u | 22µM* | i
CCc1cccc(C)c1NC(=O)c1cnn(-c2ccc(OC)cc2)c1C1CCN(C(=O)OC(C)(C)C)CC1 | x | x | 22µM* | 6% | i

Screening data as filed in PubChem BioAssay.
